Among the test systems are AKT2; CDC42BPA; CDC42BPG; CIT; GSK3A; GSK3B; LATS1; MAPKAPK2; MARK2; MARK3; MARK4; PAK4; PAK6; PKN1; PKN3; PRKACA; PRKACB; PRKCD; PRKCI; PRKG1; PRKX; ROCK2; RPS6KA4; AKT1; ATM; ERBB3; PRKCQ; TTN.
Common to all, as to set-up: species or system human, MV4-11 + K-562 + COLO205 + SK-N-BE2 + OVCAR-8
Common to all, as to conditions: read-out: apparent Kd; compound concentrations:100 nM and 1000 nM (sheet 'Samples'); n = 1

`CCn1c(-c2nonc2N)nc2c(C#CC(C)(C)O)ncc(OCCCCN)c21.CCn1c(-c2nonc2N)nc2c(C#CC(C)(C)O)ncc(OCCCCN)c21.O=C(O)C(F)(F)F.O=C(O)C(F)(F)F` [GSK507274A]: the potency estimated from few doses with AKT2 is 1440 nM; in the assay on CDC42BPA, 2200 nM; with CDC42BPG, 1800 nM; in the assay on CIT, 554 nM; with GSK3A it was 328 nM; with GSK3B, 488 nM. Besides, the potency estimated from few doses with LATS1 is 83.9 nM; in the assay with MAPKAPK2, 1370 nM; with MARK2 it was 440 nM; in the assay with MARK3, 178 nM; in the assay with MARK4 it was 629 nM; in the assay with PAK4, 30.9 nM. The potency estimated from few doses in the assay on PAK6 was 99.3 nM; in the assay with PKN1, 191 nM; with PKN3 it was 13 nM; with PRKACA, 787 nM; in the assay on PRKACB it was 965 nM; with PRKCD, 1450 nM. The potency estimated from few doses in the assay with PRKCI was 1890 nM; in the assay with PRKG1 it was 1070 nM; in the assay with PRKX, 54.1 nM; in the assay with ROCK2, 446 nM; in the assay with RPS6KA4 it was 749 nM.

Turning to `CCn1c(-c2nonc2N)nc2c(C#CC(C)(C)O)ncc(OC[C@@H]3CCCN3)c21.O=C(O)C(F)(F)F` [GSK614526A], the potency estimated from few doses in the assay on AKT1 was 1090 nM; in the assay on AKT2, 934 nM; with ATM it was 303 nM; in the assay with CIT, 983 nM; in the assay with ERBB3, 1810 nM; in the assay with GSK3A it was 365 nM. Further, the potency estimated from few doses is 440 nM in the assay with GSK3B; 634 nM in the assay with LATS1; 762 nM with MARK2; 607 nM with MARK3; 1040 nM with MARK4; 66.7 nM with PAK4. In addition, the potency estimated from few doses was 821 nM in the assay on PAK6; 215 nM with PKN1; 150 nM with PKN3; 144 nM in the assay with PRKACA; 510 nM in the assay with PRKACB; 2140 nM in the assay with PRKCD. For the same molecule, the potency estimated from few doses in the assay on PRKCQ was 1170 nM; with PRKG1, 69.9 nM; with PRKX, 1.38 nM; in the assay on TTN it was 544 nM.

Source of the values: PMC11062922 (Nature Chemical Biology, 2023).
